Source: PubChem BioAssay

Legend:
[1] = test system: Human papillomavirus type 1a protein E7 (residues 44-93); test: small molecules binding HPV E7 44-93 – biochemical, small-molecule microarray, residues 44-93, 635 nm fluorescence, primary screen (AID 1108); conditions: fluorescence 635 nm, higher = more signal;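 further: E7 fragment applied at 1 µg/mL in TBST for 1 h at 4 C; score combines spot fluorescence with its signal to noise ratio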
[2] = hepatitis C replication reporter changes, two-sided – Huh7 cells, luciferase reporter, HCV replication inhibitor project, primary screen (AID 1109); conditions: Huh7 HCV replicon luciferase reporter, 48 h; higher = more signal;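 further: huh7 hepatoma cells harbouring a luciferase neomycin HCV replicon reporter; luciferase luminescence as measure of HCV replicon replication; test concentration not given here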
[3] = target: Left-right determination factor 2 (Homo sapiens) (UniProt O00292); test: small molecules binding LEFTY2 protein – biochemical, small-molecule microarray, 635 nm fluorescence scan, primary screen (AID 1110); conditions: higher = more signal
[4] = target: Calmodulin-1 (Homo sapiens) (UniProt P0DP23); test: small molecules binding calmodulin-1 with EGTA – biochemical, small-molecule microarray, Cy5-labelled CALM1, profiling panel (AID 1111); conditions: Cy5-CALM1 binding fluorescence, higher = more signal;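 further: labelled calmodulin applied in Tris saline Tween buffer holding calcium plus EGTA and DTT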
[5] = target: Calmodulin-1 (Homo sapiens) (UniProt P0DP23); test: small molecules binding Ca-loaded calmodulin-1 – biochemical, small-molecule microarray, Cy5-labelled CALM1, plus calcium, artefact control for SMM control-protein annotation, profiling panel (AID 1112); conditions: Cy5-CALM1 binding fluorescence, higher = more signal;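 further: score merges spot fluorescence with signal to noise from triplicate slides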
[6] = probe aWnt5a binding to arrayed compounds – biochemical, biotinylated probe, 635/667 nm fluorescence, primary screen (AID 1113); conditions: small-molecule microarray, higher = more signal;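 further: score merges 667 nm fluorescence intensity with signal-to-noise per printed feature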
[7] = probe aShh binding to arrayed compounds – biochemical, biotinylated probe, 635/667 nm fluorescence, primary screen (AID 1114); conditions: small-molecule microarray, higher = more signal;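 further: probe is biotin-labelled aShh protein from a stem cell growth factor screen; measures binding of labelled protein to compounds printed on the slide; score merges feature fluorescence at 667 nm with signal-to-noise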
[8] = probe aNog binding to arrayed compounds – biochemical, biotinylated probe, 635/667 nm fluorescence, primary screen (AID 1115); conditions: small-molecule microarray, higher = more signal;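 further: probe is biotinylated aNog protein used at 0.15 µg/mL for 1 h at 4 C; z-score combines 667 nm fluorescence of each spot with its signal to noise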
[9] = target: Torsin-1A-interacting protein 1 (Homo sapiens) (UniProt Q5JTV8); test: compound microarray binding of lysate hLAP1 – cell lysate, small-molecule microarray, COS7 lysate, 635/667 nm fluorescence, primary screen (AID 1116); conditions: 635 nm fluorescence, higher = more signal
[10] = target: Alpha-bungarotoxin (Bungarus multicinctus) (UniProt P60615); test: compounds binding labelled alpha-BTX control protein – biochemical, small-molecule microarray, Alexa647 label, 635/667 nm fluorescence, artefact control for SMM control protein annotation, profiling panel (AID 1117); conditions: alpha-BTX-A647 binding fluorescence, higher = more signal
Sequence of Alpha-bungarotoxin (Bungarus multicinctus) (P60615 whole entry, looked up): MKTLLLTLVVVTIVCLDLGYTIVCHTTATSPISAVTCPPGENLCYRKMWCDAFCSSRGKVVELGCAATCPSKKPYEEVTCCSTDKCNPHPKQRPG

Sequence of Left-right determination factor 2 (Homo sapiens) (O00292 whole entry, looked up): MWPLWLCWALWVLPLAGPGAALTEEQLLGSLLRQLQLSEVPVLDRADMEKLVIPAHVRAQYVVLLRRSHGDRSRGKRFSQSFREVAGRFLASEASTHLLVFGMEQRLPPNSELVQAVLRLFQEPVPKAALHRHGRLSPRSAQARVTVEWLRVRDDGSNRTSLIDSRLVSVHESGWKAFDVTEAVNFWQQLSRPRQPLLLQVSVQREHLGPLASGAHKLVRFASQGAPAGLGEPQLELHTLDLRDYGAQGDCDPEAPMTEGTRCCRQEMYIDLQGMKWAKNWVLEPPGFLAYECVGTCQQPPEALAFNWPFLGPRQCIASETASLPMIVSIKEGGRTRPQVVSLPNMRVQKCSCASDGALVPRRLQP
Sequence of Torsin-1A-interacting protein 1 (Homo sapiens) (Q5JTV8 whole entry, looked up): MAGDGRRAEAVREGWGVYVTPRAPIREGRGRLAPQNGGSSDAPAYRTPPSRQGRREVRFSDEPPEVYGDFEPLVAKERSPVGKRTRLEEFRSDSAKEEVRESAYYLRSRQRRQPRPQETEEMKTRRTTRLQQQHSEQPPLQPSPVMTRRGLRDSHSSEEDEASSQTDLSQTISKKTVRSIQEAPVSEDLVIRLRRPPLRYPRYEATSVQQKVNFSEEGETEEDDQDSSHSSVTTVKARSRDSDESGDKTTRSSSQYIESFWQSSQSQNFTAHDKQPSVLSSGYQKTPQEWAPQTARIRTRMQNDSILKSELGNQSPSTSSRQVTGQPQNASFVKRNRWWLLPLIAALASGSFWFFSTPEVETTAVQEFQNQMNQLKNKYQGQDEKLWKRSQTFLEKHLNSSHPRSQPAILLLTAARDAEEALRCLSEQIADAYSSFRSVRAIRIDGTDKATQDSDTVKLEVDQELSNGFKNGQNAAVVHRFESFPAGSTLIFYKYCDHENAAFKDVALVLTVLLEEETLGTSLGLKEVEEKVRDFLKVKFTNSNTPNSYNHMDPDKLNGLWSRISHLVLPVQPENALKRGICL

SMILES	composite z-score [1]	z-score [2]	composite z-score [3]	composite z-score [4]	composite z-score [5]	composite z-score [6]	composite z-score [7]	composite z-score [8]	composite z-score [9]	composite z-score [10]
CCCC[C@H]1OB(O)C[C@H]2C1=C(C)C[C@H]1C(=O)N(C)C(=O)[C@H]12	0.736	-0.686	0.654	-0.0405	0.06	-0.0462	-0.243	0.322	-0.368	0.27
C=CCN1C(=O)[C@]2(O[C@H](CCn3cc(CCO)nn3)[C@@H]([Si](C)(C)c3ccc(OC)cc3)[C@@H]2C)c2cc(N3CCOC3=O)ccc21	1.07	-3.46	-0.264	0.504	-0.463	-0.0403	-0.0356	-0.0841	1.52	0.465
O=C1[C@H]2[C@H]3[C@H](O)[C@H](O)CC(=NO[C@@H]4O[C@H](CO)[C@@H](O)[C@H](O)[C@H]4O)[C@@H]3CC[C@H]2C(=O)N1c1ccc(F)cc1F	0.343	0.434	0.428	-0.364	-0.561	-0.12	0.284	-0.349	0.467	0.161
CC(C)NC(=O)[C@@H]1c2ccccc2C(=O)N(CC23CC4CC(CC(C4)C2)C3)[C@H]1c1ccc(CO)cc1	1.36	-1.67	0.606	0.324	-0.291	-0.0835	0.439	-0.338	0.774	0.812
CC(=O)C[C@H](O)[C@@H](NC(=O)OC(C)(C)C)C(C)C	-2.43	0.479	-0.319	-0.292	-0.327	-0.203	0.0121	-0.0926	-0.547	0.0557
CC(C)c1ccc(NN2C(C(O)c3ccc4c(c3)OCO4)C=CC3C(=O)N(c4ccccc4)C(=O)C32)cc1 (stereo not given)	0.688	1.11	0.168	2.56	1.28	0.0775	0.108	2.13	2.2	1.92
O=C(NN=C1C[C@@H](O)[C@@H](O)[C@@H]2[C@@H]3C(=O)N(c4ccc(F)cc4F)C(=O)[C@@H]3CC[C@@H]12)OCc1ccccc1	0.782	-0.769	0.312	-0.0007	-0.226	0.0354	-0.0553	-0.562	0.547	0.736
CC[C@@H](c1ccccc1)n1c(=O)n2n(c1=O)[C@H]1[C@H](O)[C@@H]3O[C@@H]3C(=NOCC(C)C)[C@H]1CC2	0.284	-2.11	0.143	-0.0128	-0.178	-0.12	-0.14	-0.407	0.107	-0.088
N#Cc1ccc(NN2C(C(O)c3cccc4ccccc34)C=CC3C(=O)N(c4ccccc4)C(=O)C32)cc1 (stereo not given)	1.48	0.148	0.221	1.74	0.164	0.139	0.23	0.837	0.365	1.09
O=C(NN=C1C[C@@H](O)[C@@H](O)[C@@H]2[C@@H]3C(=O)N(c4cccc(Oc5ccccc5)c4)C(=O)[C@@H]3CC[C@@H]12)OCc1ccccc1	0.69	-0.983	0.127	0.131	0.0109	-0.145	-0.206	0.0658	0.184	0.837
COC(=O)[C@H](C)NC(=O)CCC1CC(OC(=O)NCc2cccc3ccccc23)CC2(CCCC(COC(=O)NCCc3ccc(Cl)cc3)O2)O1 (stereo not given in full)	0.953	-1.05	0.451	0.866	-0.0789	-0.0075	-0.138	-0.213	0.33	0.171
CO[C@H]([C@@H](C)[C@H](OC)c1ccccc1)[C@H](C)[C@@H](OC)[C@H](C)C(C)=O	-0.431	1.14	0.402	-1.1	-0.0474	0.0101	-0.367	-0.0286	-0.482	-0.847
CCc1cccc(NC(=O)O[C@H]2[C@H](OC(=O)Nc3ccc4c(c3)OCO4)[C@@H](OC(=O)Nc3ccc4c(c3)OCO4)[C@@H](OC)O[C@@H]2CO)c1	1.4	-0.717	0.645	0.779	-1.12	0.0136	0.214	-0.229	0.577	0.545
C=CC[C@@H]1C=C[C@H](ON=Cc2ccc(C(=O)N3[C@H](c4ccc(C)cc4)[C@@H](C)CC[C@H]3C(=O)OC)cc2)[C@@H](CO)O1	0.792	-1.52	0.432	-0.36	-0.621	-0.148	-0.16	-0.0337	0.0268	-0.255
COCCCNC(=O)[C@@]1(CCS(=O)(=O)c2ccccc2)N=C(c2ccc(OCCCO)cc2)O[C@H]1c1ccccc1	0.432	-1.2	-0.133	0.361	0.4	0.525	0.179	2.11	2.95	2.44
COC(=O)[C@@H]1N=C(c2ccc(OCCCO)cc2)O[C@@H]1c1ccccc1N=[N+]=[N-]	0.515	-1.66	-0.187	1.54	1.04	-0.0445	0.214	0.619	1.27	1.42
CO[C@@H]1COC(=O)[C@@H]2CCCN2C(=O)[C@@H](C)COC(=O)[C@H](COCc2ccccc2)NC(=O)CC=C[C@H]1C	0.929	0.323	0.39	-0.142	-0.713	-0.0748	0.0941	-0.111	0.142	0.199
CCOc1ccc(N2C(=O)/C(=C/C=C/c3ccccc3OC)S(=O)(=O)C2c2cccc([N+](=O)[O-])c2)cc1 (stereo not given)	-0.432	-2.17	0.49	1.27	0.545	0.0017	-0.2	0.0373	0.351	0.321

SMILES	composite z-score [1]	z-score [2]	composite z-score [3]	composite z-score [4]	composite z-score [5]	composite z-score [6]	composite z-score [7]	composite z-score [8]	composite z-score [9]	composite z-score [10]
C[C@@H]1C=CCC(=O)OC[C@H](C)C(=O)N[C@@H](C)C(=O)OC1	-0.0639	-0.512	0.409	-0.556	-0.897	-0.0721	0.178	-0.141	0.789	-0.194
C[C@@H]1CCC2C(=O)N(Cc3ccccc3)C[C@@H](O)CN2[C@H]1c1ccc(Br)cc1 (stereo not given in full)	0.671	0.344	0.149	0.102	-0.28	-0.169	-0.138	-0.0675	0.199	0.0711
CC1CC/C=C\[C@H]2OC34C=CCN(C(C)C)C(=O)[C@H]3N(CCCO)C(=O)[C@@H]4C2C(=O)O1 (stereo not given in full)	-0.249	-0.513	-0.523	-1.04	0.271	-0.184	-0.181	-0.0898	0.646	-1.54
CC(C)CN1CCc2nc(-c3ccccc3)c3c(c2CC1)CO[C@@H](C)C3	-0.749	-0.747	0.774	-0.268	-0.177	0.027	0.191	-0.138	0.12	0.405
O=C1O[C@@H](c2ccccc2)[C@@H](c2ccccc2)N2[C@@H](c3ccc(OCCO)cc3)[C@]3(C(=O)Nc4ccc(C#CCCO)cc43)[C@@H](C(=O)N3CCCCCCC3)[C@H]12	-0.516	-0.777	1.07	2.62	1.06	0.935	2.18	2.81	4.07	2.78
COCC(=C=CC[C@@H](O)c1ccccc1OCCO)CCO	0.692	-0.779	-0.0632	0.0775	0.119	-0.206	0.0796	-0.333	0.416	0.113
CCOC(=O)[C@H](CC(C)C)NC(=O)CCC1CC(OC(=O)NCCc2ccc(F)cc2)CC2(CCCC(COC(=O)NCc3ccccc3)O2)O1 (stereo not given in full)	1.37	-1.76	1.16	0.0292	-0.008	-0.113	-0.214	-0.183	0.575	0.287
C=CCC(OC(C)=O)[C@@H]1[C@@H](N(Cc2cc3ccccc3o2)C(=O)Cc2ccc(F)cc2)c2cc(OCCCO)ccc2N1C(=O)Cc1ccc(OC)cc1 (stereo not given in full)	-1.07	-1.14	-0.0691	-0.481	-0.435	-0.236	0.14	0.0234	0.158	0.286
NCCCCCNC(=O)[C@@H]1C[C@@H]2C(=O)N3CCC[C@H]3C(=O)N2[C@@H]1c1cccc(OCCO)c1	0.933	-1.03	0.781	1.38	0.929	0.0024	0.315	1.55	1.72	0.482
O=C1[C@H]2[C@H]3[C@H](O)[C@H](O)CC(=NOCc4ccccc4)[C@H]3CC[C@H]2C(=O)N1c1cccc(Oc2ccccc2)c1	0.934	0.162	0.389	0.364	-0.177	0.0145	-0.16	-0.305	0.683	0.684
COC(=O)CC1OC1[C@H](C)[C@@H](OC)C(C)C (stereo not given in full)	-0.792	-0.0397	0.389	-0.723	-1.26	-0.1	-0.147	-0.487	0.601	0.93
Cc1ccc(F)cc1S(=O)(=O)N[C@@H]1CCN(Cc2ccc(CC(C)C)cc2)C1	0.135	-3.88	-0.185	-0.793	-0.328	-0.23	-0.138	-0.272	0.464	0.0331
COC(=O)[C@@]1(Cc2ccc(F)cc2)[C@@H]2C(=CC(=O)[C@H]2CC(=O)C(=O)N(C)C)CN1C(=O)c1ccccc1	1.46	-2.09	0.45	1.98	1.21	0.0839	1.21	0.896	1.52	0.954
C[C@@H](c1ccccc1)N1C(=O)[C@H]2[C@H]3[C@H](O)[C@H](O)CC(=NOC[C@@H](O)COCc4ccco4)[C@@H]3CC[C@H]2C1=O	-0.856	0.816	-0.433	-0.495	-0.307	-0.124	-0.0863	-0.413	-0.375	0.556
COc1ccc(COC(=O)NN=C2C[C@@H](O)[C@@H](O)[C@@H]3[C@@H]4C(=O)N(Cc5ccc6c(c5)OCO6)C(=O)[C@@H]4CC[C@@H]23)cc1	-0.743	-0.404	-0.218	-0.389	-0.252	-0.0465	0.255	0.175	0.508	0.452
CC(CCN1CCc2nc(-c3ccccc3)c(-c3ccccc3)cc2C1)=NO[C@@H](C)c1cn([C@H](CO)Cc2ccccc2)nn1	-0.127	-0.985	0.555	0.0845	0.444	-0.139	-0.221	-0.305	-0.273	1.42
CO[C@@H]1COC(=O)CCC[C@@H](C)[C@H](OC)COC(=O)[C@H](Cc2ccccc2)NC(=O)CC=C[C@H]1C	-1.68	-1.48	0.714	-1.16	-1.81	-0.197	0.194	0.0596	-0.405	-0.0864
